Screening data (PubChem)
An excerpt weighted towards active compounds, which were near 2.1% of everything screened.
CHT inh = inhibitors of human choline transporter CHT | hit rate 0.86% among 310,000 | High affinity choline transporter 1 (Homo sapiens), Q9GZV3 | B-score at 10 µM | CHT-expressing cells, membrane potential dye, choline response; stronger effect = lower value;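 active = B-score over 3 SD under the library average, and starting fluorescence ratio not unusually high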;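 note: choline stimulus applied at its EC90 after an EC20 pre-addition; B-score computed on integrated fluorescence ratio after choline addition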
Target sequence (Q9GZV3 whole entry, looked up): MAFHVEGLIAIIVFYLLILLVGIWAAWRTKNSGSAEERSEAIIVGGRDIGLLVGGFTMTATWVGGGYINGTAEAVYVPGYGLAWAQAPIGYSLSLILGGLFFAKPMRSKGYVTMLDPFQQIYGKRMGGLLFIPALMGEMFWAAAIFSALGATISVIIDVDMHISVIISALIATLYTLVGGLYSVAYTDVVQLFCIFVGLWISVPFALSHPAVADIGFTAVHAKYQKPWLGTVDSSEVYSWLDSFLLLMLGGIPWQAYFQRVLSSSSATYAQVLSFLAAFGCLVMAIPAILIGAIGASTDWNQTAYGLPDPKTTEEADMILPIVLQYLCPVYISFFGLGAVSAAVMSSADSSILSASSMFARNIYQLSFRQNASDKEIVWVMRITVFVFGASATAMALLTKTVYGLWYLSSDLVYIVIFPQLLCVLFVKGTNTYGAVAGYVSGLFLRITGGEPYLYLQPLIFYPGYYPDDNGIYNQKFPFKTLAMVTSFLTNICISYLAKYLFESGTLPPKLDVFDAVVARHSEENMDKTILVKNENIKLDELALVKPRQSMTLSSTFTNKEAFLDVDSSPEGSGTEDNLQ
CHT allo act = CHT positive allosteric modulators, primary screen, cell-based, membrane potential dye, choline EC20 | AID 488977, 2010 | B-score at 10 µM | hit rate 0.49% among 310,000 | CHT-expressing cells; stronger effect = higher value; LV-AA mutant CHT in HEK293 cells;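 active = initial fluorescence not abnormally high and integrated response B-score, plate-corrected, over 3 SD above library mean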
EP2 mod = EP2 receptor modulators, cAMP readout, primary screen, cell-based, HTRF cAMP, PGE2 stimulation. Prostaglandin E2 receptor EP2 subtype (Homo sapiens), P43116. EP2-expressing cells, cAMP HTRF FRET, PGE2 co-stimulation. induction, % at 25 µM. hit rate 0.83% among 260,000. AID 940, 2007;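 active = compounds whose cAMP rise, as percent of the full-agonist control response, exceeds 60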;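 note: rat C6 glioma line stably carrying human EP2 under a CMV promoter; the protocol text gives 20 µM as final concentration; 100% = response of wells given 1 µM PGE2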
EP2 antag = human EP2 receptor antagonists, primary screen, TR-FRET cAMP, C6 glioma cells. hit rate 0.52% among 260,000. Prostaglandin E2 receptor EP2 subtype (Homo sapiens), P43116. C6 glioma cells expressing human EP2; cells stimulated with saturating PGE2. inhibition, % at 25 µM;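 active = percent inhibition above 40 after rounding to a whole number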;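 note: rat C6 glioma host cells with rolipram phosphodiesterase inhibitor present; the protocol text gives 20 µM as final concentration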
CHT inh conf = CHT inhibitors, confirmation, cell-based, membrane potential dye, duplicate | shares compounds with CHT inh | CHT-expressing cells, choline membrane potential dye; LV-to-AA substituted CHT, HEK293 cells | CHT activity remaining % of control (stronger effect = lower value), % at 10 µM | hit rate 70% among 2,400 | AID 493221, 2011;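 active = choline transporter activity left, mean of duplicates at 10 µM, below buffer-only control mean minus 3 SD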;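 note: depolarization triggered by choline at its EC90 following an EC20 pre-addition; 0% = hemicholinium-3 full block and 100% = buffer-only control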
HEK293 CHT ctr = membrane potential effects in parental HEK293, counter-screen for CHT inhibitor project, cell-based, membrane potential dye. shares compounds with CHT inh. choline response; active = decrease or increase beyond buffer ±3SD. membrane potential ratio readout (active if shifted either direction beyond buffer ±3SD; no single direction) at 10 µM. hit rate 4% among 2,400. AID 493222, 2011;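 note: parental cells lack the transporter so any hit is non-specific; ratio is peak minus trough fluorescence over baseline after EC90 choline challenge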
Active calls of the source: *; i = inactive; x = no result shown.

SMILES	CHT inh	CHT allo act	EP2 mod	EP2 antag	CHT inh conf	HEK293 CHT ctr
CCOC(=O)C1(CCCc2ccccc2)CCN(C(=O)CCCn2cncn2)CC1	-5*	i	4	3	i	i
CSc1nc(NCc2ccccc2)c2c3c(sc2n1)CN(C)CC3	i	i	-4	5	x	x
Fc1ccccc1NC(=S)NNc1ncc(C(F)(F)F)cc1Cl	-8.1*	i	-27	x	60%*	i
CCCCC(=O)NC(c1cccc([N+](=O)[O-])c1)c1c(OC(C)=O)ccc2ccccc12 (stereo unspecified)	i	i	59	14	x	x
Cc1ccc2[nH]c(=O)c(CN(Cc3ccc(F)cc3)Cc3nnnn3CC3CCCO3)cc2c1 (stereo unspecified)	x	x	10	4	x	x
CCCCn1c(SCn2nnc3ccccc3c2=O)nc2cc(S(N)(=O)=O)ccc21	-6.2*	i	14	6	49%*	i
Cc1onc(C(=O)NC(C)c2ccc3c(c2)CCC3)c1Cn1cccn1 (stereo unspecified)	x	x	-10	1	x	x
Cc1ccc(-c2csc(NC(=O)c3ccc(Br)cc3)c2C(=O)O)cc1	-5.3*	i	x	x	51%*	i
CC(=O)N(CCS(=O)(=O)c1ccc(Cl)cc1)Cc1cccs1	i	i	-20	13	x	x
Cc1ccc[n+](CC(=O)c2ccc(Br)cc2)c1C	-9.7*	i	x	x	39%*	i
COC(=O)C(C)Sc1nc2c(c(=O)[nH]c(=O)n2C)n1CCC(C)C (stereo unspecified)	-5.1*	i	18	10	40%*	i
CCN(Cc1ccncc1)C(=O)c1cc(COc2c(C)cccc2C)on1	-5.5*	i	x	x	53%*	i
COc1ccc(-c2nc3cc([N+](=O)[O-])ccc3o2)cc1	-5.2*	i	-12	7	i	i
CC(C)(C)OC(=O)NCCCCCc1nnc(SCC(=O)Nc2cccc(Cl)c2)o1	-5.6*	i	-6	14	i	i
CCc1nc(NCCc2ccncc2)c2nnn(Cc3ccccc3F)c2n1	x	x	-18	9	x	x
COc1ccccc1NC(=O)CSc1nc2c(C)c(C)ccc2cc1C	x	x	-60	24	x	x
O=C(O)C1=CC[C@@H](c2ccc(Cl)cc2)N(S(=O)(=O)c2ccc(Cl)cc2)[C@H]1c1ccc(F)cc1	-6.3*	i	x	x	58%*	i
O=C(NC(=S)NNC(=O)[C@H]1C[C@@H]1c1ccccc1)c1cccc(F)c1	-7.8*	i	-26	17	49%*	i
Cc1ccc2c(ccc[n+]2CC(=O)c2ccccc2)c1	i	i	-4	4	x	x
CCN(CC)C(=O)Cn1ncc2c3sc(C)cc3n(C)c2c1=O	x	x	2	x	x	x
Cc1csc(NC(=O)CSc2nnc3n(CC(=O)N4C(C)CCCC4C)c4ccccc4n23)n1 (stereo unspecified)	x	x	-30	14	x	x
COc1ccc(CCN(C)C(=O)c2ccc(COc3ccccc3)o2)cc1OC	-6.9*	i	x	x	55%*	i
CCN(CC)C(=S)SCC(=O)Nc1ccc(S(N)(=O)=O)cc1	-5.6*	i	-5	2	i	i
Cc1ccc(C)c2[nH]c(=O)c(CN(Cc3ccco3)Cc3nnnn3Cc3ccco3)cc12	x	x	-36	10	x	x
Cc1ccc(C(=O)N/C(=C\c2cccs2)c2nc3ccccc3[nH]2)cc1	-5*	i	13	14	64%*	i
SMILES	CHT inh	CHT allo act	EP2 mod	EP2 antag	CHT inh conf	HEK293 CHT ctr
S=C(NCc1ccccn1)Nc1ccc(Cl)cc1Cl	-5.2*	i	0	3	53%*	i
O=C(C[n+]1cccc2ccccc21)c1ccc(Cl)cc1	-8*	i	x	x	37%*	i
Cc1ccc(C(=O)Nc2cccc(NC(=O)CSc3nnc(-c4ccncc4)n3C)c2)cc1	x	x	10	7	x	x
CCOC(=O)CC1=C(C(=O)OCC)C(c2cccs2)C(C#N)=C(N)O1 (stereo unspecified)	-5.3*	i	13	17	i	i
O=c1c2ccccc2[nH]c(=S)n1CCN1CCCC1	-7*	i	-2	0	21%*	i
C[C@@H](Cn1nnc2ccccc21)NC(=O)CCc1nc2ccccc2s1	x	x	-43	0	x	x
Cc1ccc(-c2c(C)sc3ncn(CC(=O)N4CCCCC4)c(=O)c23)cc1C	x	x	-9	11	x	x
CC(=O)C1=C(O)C(=O)N(CCc2c[nH]c3ccccc23)C1c1ccccc1Cl (stereo unspecified)	x	x	10	12	x	x
CCc1nnc(NS(=O)(=O)c2ccc(NC(=O)c3ccc(Br)cc3)cc2)s1	-6.7*	i	x	x	36%*	i
CC(C)(C)n1nnnc1C(c1ccccn1)N1CCN(C(c2ccccc2)c2ccccc2)CC1 (stereo unspecified)	i	i	15	10	x	x
CN1CCN(c2nc3c(c(=O)[nH]c(=O)n3C)n2CCC#N)CC1	x	x	-6	9	x	x
CCSC(=S)c1c(C)[nH]n(-c2ccccc2)c1=O	-8.8*	i	-61	6	i	i
Cc1ccc(C(=O)CSc2nnc(-c3ccco3)n2C)cc1	-5.4*	i	-38	7	69%*	i
Cc1cccc2cc(CN(Cc3ccccc3)C(=S)NCC3CCCO3)c(=O)[nH]c12 (stereo unspecified)	x	x	-5	11	x	x
CCN(CC)CCCn1c2c(c(SCC(=O)Nc3cccc4ccccc34)nc1=O)CCC2	i	i	x	x	x	x
CCC1CCCCN1S(=O)(=O)c1ccc(NC(=O)c2nc(S(C)(=O)=O)ncc2Cl)cc1 (stereo unspecified)	-6.4*	i	x	x	12%*	i
O=C(CN1CCC(C(=O)c2ccc3c(c2)OCCO3)CC1)Nc1ccc(Br)cc1	x	x	-30	19	x	x
O=C(CSc1nnc(-c2cc3ccccc3cc2O)o1)Nc1ccccc1Br	x	x	-46	8	x	x
CCCN(CCC)c1nc(N(CCC)CCC)[nH]c(=O)n1	-5.1*	i	58	4	64%*	i
COc1ccc2c(c1)c(C(O)CN1CCC(Cc3ccccc3)CC1)c(C)n2C (stereo unspecified)	-11*	i	-11	x	22%*	i
CC(=O)OC(C(=O)NC1CCCCC1)c1ccc(C)cc1 (stereo unspecified)	i	i	34	11	x	x
COc1ccc(NC(=O)C2CCN(c3nc4ccccc4n3C)CC2)cn1	x	x	-34	x	x	x
COc1ccc(C(=O)n2c(O)c(/C=C3/C=Nc4ccccc43)sc2=S)cc1	x	x	-35	35	x	x
CC(C)Cn1c(=O)c2c(nc3n2CCCN3CCc2ccccc2)n(C)c1=O	-5.4*	i	19	15	62%*	i
